Screening data deposited in PubChem BioAssay by several laboratories.
A selection: hits, their analogues and other compounds. The true share with any hit is near 22%.
CYP2C9 activ – CYP2C9 (human) activation; activation factor at 5 µM; P11712; recombinant CYP2C9, luciferin-H conversion, luminescence; hits give high values; factor 1 = untreated enzyme, 0 = blocked; 96,000 tested, 1.4% active; AID 1024;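 active = activation factor of 2 or more for CYP2C9 at a 5 µM dose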
CYP2C9 inh – blocks human cytochrome P450 2C9 | AID 777 | P11712 | CYP2C9 Supersomes, luciferin-H conversion, luminescence | inhibition, % at 5 µM | 96,000 tested, 20% active;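 active = blocking of liver enzyme CYP2C9 beyond about 50% at 5 µM, limit read from the data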
CYP2C19 inh – blocks human cytochrome P450 2C19; CYP2C19 Supersomes, luciferin-H EGE luminescence, 30 min; inhibition, % at 5 µM; 96,000 tested, 21% active; AID 778;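 active = CYP2C19 inhibition above a set limit at 5 µM in the primary screen, cut at about 50% in these data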
Target sequence (P33261 whole entry, looked up): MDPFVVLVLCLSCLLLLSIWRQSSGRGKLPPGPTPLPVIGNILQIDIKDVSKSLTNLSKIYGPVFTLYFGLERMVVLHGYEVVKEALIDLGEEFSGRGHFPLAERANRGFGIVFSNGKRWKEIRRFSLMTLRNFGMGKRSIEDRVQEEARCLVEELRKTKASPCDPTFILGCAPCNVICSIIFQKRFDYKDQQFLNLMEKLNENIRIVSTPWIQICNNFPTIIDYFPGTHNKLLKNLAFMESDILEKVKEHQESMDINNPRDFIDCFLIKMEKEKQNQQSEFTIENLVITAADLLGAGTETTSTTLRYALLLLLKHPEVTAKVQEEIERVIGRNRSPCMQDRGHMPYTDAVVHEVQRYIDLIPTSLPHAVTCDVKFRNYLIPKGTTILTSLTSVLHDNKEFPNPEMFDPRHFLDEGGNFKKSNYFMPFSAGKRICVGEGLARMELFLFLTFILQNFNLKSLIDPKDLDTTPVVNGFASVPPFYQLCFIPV
Measles CPE – protection of cells from measles virus | 140,000 tested, 1.5% active | Measles virus-infected cells, CPE protection, absorbance | protection (pct of control), % at 4 µM; in the data active = protection mostly above about 24%, no sharp cut-off; inactive = mostly below about 26%
CYP2C19 activ – increases human CYP2C19 enzyme activity. P33261. recombinant CYP2C19, luciferin-H EGE luminescence; hits give high values; 0 = fully inhibited enzyme, 1 = untreated enzyme. activation factor at 5 µM. 96,000 tested, under 10 active;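 active = activation factor of at least 2 at 5 µM in the primary screen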
Hits are given with their value; n = inactive; x = not tested or not shown.

SMILES	CYP2C9 activ	CYP2C9 inh	CYP2C19 inh	Measles CPE	CYP2C19 activ
CCCCn1c(-c2ccc([N+](=O)[O-])cc2)n[nH]c1=S	n	n	n	n	n
CC(C)CCOc1ccc(Cl)cc1CN1CCOCC1	n	n	56	n	n
Cc1ccc(-n2nnnc2SCCNS(=O)(=O)c2ccccc2)cc1C	2	n	74.6	n	n
CCOC(=O)N1CCC(N2C(=O)c3ccccc3C2Nc2ccccc2C)CC1 (centres undefined)	n	79.9	64.7	n	n
Fc1cc(Br)ccc1NC(=S)NCCc1ccccc1	n	n	76	n	n
COc1ccccc1-c1ccc(=O)n(CC(=O)NCc2ccc3c(c2)OCO3)n1	n	n	56	n	n
CCC(Sc1nc2ccsc2c(=O)n1-c1ccc(Cl)c(C)c1)C(=O)NCc1ccco1 (centres undefined)	x	x	x	n	x
CC(=O)Nc1ccc(-n2nnnc2SCC(=O)N2CCN(C(=O)c3ccco3)CC2)cc1	n	n	n	n	n
O=S(=O)(c1cccs1)N1CCc2ccccc21	2.3	n	51	n	n
COc1cc(/C=N\n2cnnc2)ccc1OCC(=O)Nc1ccc(C)cc1	n	n	n	n	n
Cn1c(=O)[nH]c(=O)c2c1nc(N1CCCCC1)n2CCCSc1nc2ccccc2s1	x	x	x	n	x
O=C1c2ccccc2CC1Sc1nnc(-c2ccncc2)o1 (centres undefined)	n	87	96	n	n
COC(=O)CCC(=O)Nc1sc2c(c1C#N)CCCC2	n	n	n	n	n
COc1ccc(N=C(NN)c2ccc3ccccc3n2)cc1	x	x	x	n	x
Cc1ccccc1Cn1nc(C)c(NC(=O)/C=C/c2cnn(C)c2)c1C	x	x	x	n	x
O=S(=O)(NC1CCCCC1Oc1ccccc1)c1ccccc1 (centres undefined)	x	x	x	n	x
Cc1ccc2[nH]c(=O)c(CNC(C)(C)C)cc2c1	n	n	n	n	n
CCNC(=O)c1oc2c(c1C)C(=O)CC(C)(C)C2	n	n	n	n	n
COc1ccccc1OCCCn1cc(C#N)c2ccccc21	n	95	100	n	n
COc1ccccc1N1CCN(C(=O)c2ccc(NC(C)=O)cc2)CC1	n	n	n	n	n
CC(C)C1N(S(=O)(=O)c2ccccc2)CCN1S(=O)(=O)c1ccccc1	n	100	100	n	n
Cc1ccc(C)c(NC(=S)N(CCc2nc3cc(C)c(C)cc3[nH]2)Cc2cccnc2)c1	n	74.2	n	n	n
CCOC(=O)C1CCN(Cc2ccc(F)cc2F)CC1	n	n	n	n	n
COc1ccc(S(=O)(=O)N2CCCC(C(=O)NCc3ccccn3)C2)cc1 (centres undefined)	2.4	n	n	n	n
FC(F)(F)c1ccc(N2CCN(c3ncnc4c3nnn4Cc3ccccc3)CC2)nc1	n	n	n	n	n
SMILES	CYP2C9 activ	CYP2C9 inh	CYP2C19 inh	Measles CPE	CYP2C19 activ
O=C(NCc1ccccn1)C1CCN(Cc2cccc(OCc3ccccc3)c2)CC1	x	x	x	n	x
Cc1[nH]n(C(C)(C)C)c(=O)c1Sc1ccc(Cl)cc1	n	54	54	n	n
COc1ccc(N(CC(=O)N2CCN(c3ccccc3)CC2)S(=O)(=O)c2c(C)noc2C)cc1	n	n	64.7	41.0	n
CC1CCCCC12NC(=O)N(CC(=O)c1ccc[nH]1)C2=O (centres undefined)	n	n	n	n	n
O=C(COc1ccc(S(=O)(=O)N2CCCCC2)cc1)NCc1ccncc1	n	92	92	n	n
Cc1ccc(C2CC(C(F)F)n3ncc(C(=O)Nc4c(C)nn(Cc5c(F)cccc5Cl)c4C)c3N2)cc1 (centres undefined)	x	x	x	n	x
O=C(NCc1ccc2c(c1)OCO2)c1ccc(CS(=O)(=O)c2ccc(Br)cc2)o1	n	94.9	54.7	n	n
COc1cccc(C2=CC(c3ccccc3)n3ncnc3N2)c1 (centres undefined)	n	55	55	n	n
C=CCOC(=O)C1=C(C)Nc2nnnn2C1c1cc(OC)ccc1OC (centres undefined)	n	51.0	71.3	n	n
O=C(Nc1cnn(Cc2c(Cl)cccc2Cl)c1)C(c1ccccc1)c1ccccc1	n	87	n	n	n
CCOC(=O)CSc1ncc(-c2ccccc2)nn1	n	n	70	n	n
COc1ccccc1N1CCN(C(c2ccc(C)cc2)c2nnnn2C(C)C)CC1 (centres undefined)	n	75	74	n	n
Cn1c(C(=O)N2CCN(C(=O)c3ccco3)CC2)cc2c(=O)n(C)c3ccccc3c21	n	n	53.3	n	n
Cc1cccc(OCCCn2c(CCNC(=O)C(C)C)nc3ccccc32)c1	x	x	x	n	x
CCN(CC)C(=O)C(=O)N/N=C/c1ccc(C(=O)O)cc1	x	x	x	n	x
O=C(NCCN1CCN(c2cccc(Cl)c2)CC1)C1CCCN(S(=O)(=O)c2cnc[nH]2)C1 (centres undefined)	n	n	n	n	n
O=C(NCCCN1CCN(CCCNC(=O)c2cc([N+](=O)[O-])ccc2Cl)CC1)c1cc([N+](=O)[O-])ccc1Cl	x	x	x	n	x
CCn1cc(SCC(=O)NCc2ccc3c(c2)OCO3)c2ccccc21	n	n	97	n	n
OCc1cn(-c2ccccc2)nc1-c1ccc2c(c1)OCCO2	n	n	n	n	n
CN(C)C=Nc1ncc2c3ccccc3n(Cc3ccccc3)c2c1C#N	n	n	n	n	n
O=C(O)c1ccc2c(c1)C(=O)N(CCC1=CCCCC1)C2=O	n	n	n	n	n
COc1cc(C2NC(=O)NC(C)=C2C(=O)OC(C)C)ccc1OC(=O)c1ccco1 (centres undefined)	x	x	x	n	x
O=C(NCCN1CCOCC1)c1ccncc1	n	n	81	n	n
Cc1ccc(S(=O)(=O)CCSc2cccc(C(=O)Nc3ccccc3C(=O)O)c2)cc1	x	x	x	n	x
COc1ccccc1CNC(=S)NC1CCCC1	x	x	x	n	x
SMILES	CYP2C9 activ	CYP2C9 inh	CYP2C19 inh	Measles CPE	CYP2C19 activ
CCN(CC)S(=O)(=O)c1cccc(NC(=O)COC(=O)c2ccc(Br)o2)c1	n	65	n	n	n
C=CCSc1nc(Oc2ccccc2)c2sccc2n1	n	n	54	n	n
O=C(CCCSc1nc2ccccc2[nH]1)NCc1ccc(Cl)cc1	x	x	x	n	x
Cc1nc(CC(=O)Nc2nc(C(C)(C)C)cs2)cs1	n	n	n	n	n
CCN1CCN(Cc2c(C)[nH]c3ccc(OC)cc3c2=O)CC1	n	n	n	n	n
CCOC(=O)CCn1c(CC(=O)OCC)nc2ccccc21	n	n	n	n	n
CC1(C)C2CCC1(CS(=O)(=O)N1CCCc3ccccc31)C(=O)C2 (centres undefined)	3.2	n	n	n	n
CC1(C)OC(=O)C2(Cc3ccccc3N3CCCCC32)C(=O)O1 (centres undefined)	n	n	61	n	n
Cc1ccc(C(=O)CSc2nc(-c3ccccc3)ccc2C#N)cc1	x	x	x	n	x
O=C(Nc1cccc(Cl)c1)C1CCCN(S(=O)(=O)c2cnc[nH]2)C1 (centres undefined)	n	96	95	n	n
COC(=O)C1=C(N)Oc2cc(C)n(C)c(=O)c2C1c1ccc(Cl)cc1 (centres undefined)	n	n	n	n	n
COc1cccc(C(C#N)N2CCOCC2)c1 (centres undefined)	n	n	77.7	n	n
c1ccc(Cn2nnc3c(N4CCOCC4)ncnc32)cc1	n	n	76	n	n
O=C(CCCOc1ccccc1)N1CCN(c2ccc(F)cc2)CC1	n	n	77	n	n
CCSc1nc2ccccc2n1CCC(=O)O	n	n	n	n	n
